Rows were chosen to be rich in hits. Some 0.97% of all compounds tested hit in one or more screens of this group.
NTR1 agonist: agonists of human NTR1, primary screen, imaging, U2OS cells, beta-arrestin-GFP, high content | activation, % at 20 µM | Neurotensin receptor type 1 (Homo sapiens), P30989 | 330,000 tested, 0.17% active | NTR1-U2OS beta-arrestin-GFP spot imaging, agonist mode | AID 493036, 2011;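 active means activation at or above 40% of the spot to cytoplasm intensity ratio, with at least 20 cells analyzed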;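 further: 0% = DMSO without peptide and 100% = 100 nM NTR1 peptide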
NOD2-RIPK2 inh: NOD2-RIPK2 binding disruptors in cells, primary screen, fluorescence, CHO cells, BLA complementation; Receptor-interacting serine/threonine-protein kinase 2 (Homo sapiens), O43353; CCF4 ratio; inhibition, % at 4.98 µM; 360,000 tested, 0.38% active; AID 624267, 2012; in the data active means inhibition above about 21%;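 further: 0% = vehicle only and 100% = reference blocker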
B2AR ag: beta2AR agonists driving receptor internalization, primary screen, cell-based, FAP fluorogen, flow cytometry. Beta-2 adrenergic receptor (Homo sapiens), P07550. Am2.2-beta2AR cells. response, % (no concentration beside the values). 340,000 tested, 0.43% active. AID 504454, 2011;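 active means response above a set limit, near 3 SD of response in nonfluorescent compounds, cut at about 42% in these data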
TLR9-MyD88 inh: inhibitors of TLR9-MyD88 association in cells, primary screen, cell-based, CHO, BLA complementation, fluorescence | inhibition, % at 4.98 µM | 340,000 tested, 0.21% active | CCF4 FRET ratio | Toll-like receptor 9 (Homo sapiens) + Myeloid differentiation primary response protein …;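 active means inhibition above the mean over all tested compounds plus 3 SD, cut at about 21% in these data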;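 further: 0% = DMSO only wells and 100% = clavulanate BLA inhibitor control wells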
Bfl-1 A1 inh: caspase 3/7 activation in MEF A1-2A-BIM cells, primary screen, A1 inhibitor project, cell-based, luminescence, HTS; Caspase-Glo 3/7 luminescence, 3 h; percent of clofoctol response, vehicle zero; caspase activation, % (concentration not given with the values); 330,000 tested, 0.066% active;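 active means over half of replicate activation scores above 10%, or exactly half above 10 with the replicate mean above 10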
TLR4-MyD88 BLA: inhibitors of TLR4-MyD88 association in cells, primary screen, cell-based, HeLa CL3-4, BLA complementation, FRET ratio; inhibition, % at 8.4 µM; HeLa CL3-4 TLR4/MyD88 BLA complementation; Toll-like receptor 4 (Homo sapiens) + Myeloid differentiation primary response protein …; 200,000 tested, 0.18% active; in the data active means inhibition above about 25%;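 further: 0% = vehicle and 100% = reference inhibitor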
Beta2AR ag CP1: beta2AR agonists via receptor internalization, confirmation, cell-based, FAP fluorogen, flow cytometry, single point, cherry pick 1. 1,100 tested, 25% active. shares compounds with B2AR ag. Am2.2-beta2AR cells, FAP surface receptor; stronger effect = lower value. percent response (surface receptor), % at 10 µM;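 active means surface receptor percent response at or below 58%, roughly 3 SD from nonfluorescent compounds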
B2AR FAP counter: counter-screen for beta-2AR agonists: fluorescence in Am2.2 cells | shares compounds with B2AR ag | FAP fluorogen flow cytometry, fluorescence counterscreen; stronger effect = lower value | calls only at 10 µM | 1,100 tested, under 10 active;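 active means percent response below a set limit in fluorescence channel 1 and below 50% in channel 8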
The depositor's hits bear a star; i = inactive; ? = inconclusive; · = not tested or not shown.

SMILES | NTR1 agonist | NOD2-RIPK2 inh | B2AR ag | TLR9-MyD88 inh | Bfl-1 A1 inh | TLR4-MyD88 BLA | Beta2AR ag CP1 | B2AR FAP counter
Cc1cc(S(=O)(=O)N2CCOCC2)ccc1OCC(=O)Nc1ccc(F)cc1F | -1.2 | -15.3 | 1.4 | -11.1 | -0.6 | · | 105.4 | i
Cc1cc(C)nc(Sc2ccc([N+](=O)[O-])cc2[N+](=O)[O-])n1 | 2.3 | 9.8 | -3.8 | -4.0 | -0.5 | -5.0 | · | ·
N#C/C(=C\c1ccc(N2CCOCC2)o1)c1ccccc1 | -0.4 | 12.6 | 11.1 | 10.8 | 3.2 | 14.1 | · | ·
Cc1nn(C)cc1C1C(C#N)=C(N)N(c2cccnc2)C2=C1C(=O)CCC2 (stereo not given) | 1.6 | -7.6 | -0.7 | 9.8 | 0.1 | -1.3 | · | ·
CCC(NC(C)C)C(O)c1ccc(O)c(O)c1 (stereo not given) | 0.8 | 6.5 | 19.5 | 2.6 | 0.1 | -7.3 | 42.3* | i
CN(Cc1ccccc1)S(=O)(=O)c1ccc(NS(=O)(=O)Cc2ccccc2)cc1 | 3.7 | 6.1 | 47.8* | -3.4 | 0.8 | -2.4 | 33.7* | i
O=C(c1ccc(OC2CCN(Cc3ccc(C(F)(F)F)cc3)CC2)cc1)N1CCCCC1 | 3.8 | -7.8 | 61.6* | 3.5 | -0.4 | · | 8.5* | i
CN(CCCN1CCOCC1)Cc1cn(C)nc1-c1ccccc1F | -1.6 | -1.1 | 1.2 | -7.5 | 0.6 | 7.2 | 130.3 | i
COc1cccc(N(C(=O)c2snc(C(N)=O)c2N)C(C(=O)NCC2CCCO2)c2ccc(C)o2)c1 (stereo not given) | 0.5 | 7.0 | 4.4 | 6.8 | 0.4 | · | · | ·
CC(Sc1nc(-c2ccccc2)cc(C(F)(F)F)n1)C(=O)N1CCC(C(N)=O)CC1 (stereo not given) | -0.3 | 1.2 | -2.1 | -8.1 | 0.5 | -5.2 | 133.7 | i
CC1CCCN(C(=O)COC(=O)c2ccc[nH]c2=O)C1 (stereo not given) | 0.7 | 5.1 | 51.0* | -6.0 | 0.8 | 1.6 | 97.9 | i
COc1ccc(-c2nc(NC(=O)c3c(C)noc3C)sc2C)cc1 | 0.8 | -0.7 | 1.6 | 3.6 | · | · | · | ·
O=C(COc1ccc(F)cc1)N(Cc1cccc(Br)c1)C1CCS(=O)(=O)C1 (stereo not given) | 0.3 | -5.3 | 52.8* | -9.7 | -1.0 | · | 109.0 | i
Cn1c(=O)n(C)c2cc([N+](=O)[O-])c(N3CCN(S(=O)(=O)c4ccc(C(C)(C)C)cc4)CC3)cc21 | 11.2 | -2.5 | 48.2* | 0.8 | -0.7 | 11.8 | 106.8 | i
Cc1nn(-c2ccccn2)c2nc(-c3cccs3)cc(C(=O)NCc3ccco3)c12 | 5.9 | 1.8 | 43.4* | 17.7 | -0.2 | 12.5 | 73.0 | i
CCOC(=O)c1c(-c2ccc(C)o2)csc1NC(=O)CN1CCCCC1 | 17.1 | 1.3 | 7.2 | 1.6 | 0.4 | -9.5 | · | ·
Cc1ccc(S(=O)(=O)Nc2ccncc2)c(C)c1N(C)S(=O)(=O)c1ccc(F)cc1 | -1.1 | 7.7 | 83.9* | 9.2 | -2.3 | -5.6 | 106.0 | i
CCOC(=O)CSc1nc2ccc(NC(=O)CSc3nnnn3Cc3ccccc3)cc2s1 | 0.9 | -5.2 | 54.0* | -10.1 | 0.3 | 12.2 | 100.5 | i
COc1cccc(CN2CCC(Oc3ccc(C(=O)N4CCCCC4)cc3)CC2)c1 | 0.5 | 5.3 | 18.7 | 1.3 | 1.6 | · | 117.7 | i
CC12CCC(C3NC(=S)NN=C31)C2(C)C (stereo not given) | · | 3.9 | -0.6 | 2.3 | · | · | · | ·
COc1ncnc2c1oc1nc(C)c3c(c12)CC(C)(C)OC3 | -0.7 | -8.7 | 8.6 | · | -0.1 | · | 78.8 | i
COc1ccc(-n2ccnc(SCC(=O)NC3CCCC3)c2=O)cc1 | -0.5 | -7.1 | 6.3 | 3.0 | ? | · | · | ·
O=C1N=C(N2CCCC2)S/C1=C\c1cn[nH]c1-c1ccccc1 | 2.4 | · | · | · | -0.8 | -5.8 | · | ·
CC(C)(C)C1CCC(C(=O)Nc2ccccc2)CC1 (stereo not given) | 2.4 | -4.5 | 51.2* | -6.0 | -0.5 | -6.7 | 63.5 | i
O=C(CN1C(=O)/C(=C\c2cccs2)SC1=S)Nc1cccc(C(=O)O)c1 | -0.2 | -23.1 | -8.5 | -9.1 | -0.5 | · | · | ·
SMILES | NTR1 agonist | NOD2-RIPK2 inh | B2AR ag | TLR9-MyD88 inh | Bfl-1 A1 inh | TLR4-MyD88 BLA | Beta2AR ag CP1 | B2AR FAP counter
Cc1ccc(NC(=O)C(c2ccc(Cl)cc2)N2CCOCC2)cc1 (stereo not given) | 0.0 | -10.5 | 47.8* | 4.2 | 0.1 | -6.2 | 46.5* | i
CCc1cc(=O)oc2cc(OC(=O)CN3C(=O)NC4(CCCC4)C3=O)ccc12 | -0.5 | -10.7 | 5.0 | -8.7 | -0.5 | · | · | ·
CC(Sc1nc(-c2ccccc2)cc(C(F)(F)F)n1)C(=O)O (stereo not given) | -0.8 | -2.0 | 6.2 | · | -0.6 | -4.7 | · | ·
CC1CC2(C)Oc3ccccc3CC2C(C)C1CNCCCN(C)C (stereo not given) | 2.3 | -2.1 | 42.1* | -0.2 | 0.6 | -10.9 | 77.5 | i
CN(C)c1ccc(-c2noc(C3CCN(S(=O)(=O)c4cccc(Cl)c4)CC3)n2)cc1 | 3.5 | -1.3 | 65.5* | 5.8 | 0.1 | -4.6 | 39.2* | i
NC(N)=N/N=C/c1ccc(OCc2ccccc2)cc1 | 13.8 | 3.5 | 24.8 | 3.1 | -3.4 | 14.3 | · | ·
COc1ccc(C(C)=O)cc1CC(=O)N(Cc1ccccc1)c1ccccc1 | -1.1 | -4.2 | 44.7* | -0.3 | -0.5 | · | 58.5 | i
CN(c1ccccc1)S(=O)(=O)c1cccc(C(=O)Nc2cccc(C(=O)NC3CC3)c2)c1 | -0.6 | -9.3 | 50.9* | -8.0 | · | · | 12.5* | i
CCC(C)C(NC(=O)C1CCC(C)CC1)C(=O)NCc1cccnc1 (stereo not given) | -1.8 | -14.7 | -3.5 | -6.4 | 0.8 | -3.4 | · | ·
O=C(NC1CCc2ccccc21)c1cc(COc2cncc(Cl)c2)on1 (stereo not given) | 2.3 | -1.1 | 5.4 | -14.5 | -0.3 | · | 123.2 | i
S=c1[nH]nc(-c2cc(-c3ccccn3)nc3ccccc23)o1 | 1.9 | -2.6 | -0.1 | -3.9 | 0.2 | · | · | ·
CC(Sc1nc(-c2ccccc2)cc(C(F)(F)F)n1)C(=O)N1CCOCC1 (stereo not given) | 0.8 | -1.4 | 90.7* | 2.7 | 0.1 | -5.7 | 13.5* | i
O=C1C(O)CC2c3ccccc3CC3(CCCC3)N12 (stereo not given) | 3.5 | -3.2 | 6.6 | 4.1 | -0.7 | 0.6 | 117.3 | i
O=C(CCn1c(=O)oc2ccc(Cl)cc21)NCCCN1CCOCC1 | -0.5 | -6.4 | 50.0* | -16.0 | 0.3 | · | 98.9 | i
